Sampled rows, rich in hits. Any-hit rate of the full collection: about 13%.
USP10 inh: inhibitors of human USP10 deubiquitinase; purified USP10, Ub-rhodamine fluorescence, 60 min; inhibition, % at 20 µM; hit rate 1.1% among 47,000
USP17 inh: inhibitors of human USP17 deubiquitinase | A8MUK1 | purified USP17, Ub-rhodamine cleavage fluorescence, 3 h | inhibition, % at 50 µM | hit rate 6.5% among 47,000 | AID 1645855
USP7 inh: human USP7 deubiquitinase inhibition | Q93009 | purified USP7, Ub-rhodamine cleavage fluorescence | inhibition, % at 20 µM | hit rate 0.3% among 47,000
USP30 block: inhibitors of human USP30 deubiquitinase; Q70CQ3; purified USP30, Ub-rhodamine cleavage fluorescence; inhibition, % at 25 µM; hit rate 5.3% among 47,000; AID 1645860
USP8 block: human USP8 deubiquitinase inhibition; P40818; purified USP8, Ub-rhodamine cleavage fluorescence, 30 min; inhibition, % at 20 µM; hit rate 4.2% among 47,000
USP28 block: blocks human USP28 ubiquitin-rhodamine cleavage. inhibition, % at 25 µM. purified USP28, Ub-rhodamine cleavage fluorescence, 30 min. Q96RU2. AID 1645857. hit rate 3% among 47,000
Target sequence (Q96RU2 whole entry, looked up): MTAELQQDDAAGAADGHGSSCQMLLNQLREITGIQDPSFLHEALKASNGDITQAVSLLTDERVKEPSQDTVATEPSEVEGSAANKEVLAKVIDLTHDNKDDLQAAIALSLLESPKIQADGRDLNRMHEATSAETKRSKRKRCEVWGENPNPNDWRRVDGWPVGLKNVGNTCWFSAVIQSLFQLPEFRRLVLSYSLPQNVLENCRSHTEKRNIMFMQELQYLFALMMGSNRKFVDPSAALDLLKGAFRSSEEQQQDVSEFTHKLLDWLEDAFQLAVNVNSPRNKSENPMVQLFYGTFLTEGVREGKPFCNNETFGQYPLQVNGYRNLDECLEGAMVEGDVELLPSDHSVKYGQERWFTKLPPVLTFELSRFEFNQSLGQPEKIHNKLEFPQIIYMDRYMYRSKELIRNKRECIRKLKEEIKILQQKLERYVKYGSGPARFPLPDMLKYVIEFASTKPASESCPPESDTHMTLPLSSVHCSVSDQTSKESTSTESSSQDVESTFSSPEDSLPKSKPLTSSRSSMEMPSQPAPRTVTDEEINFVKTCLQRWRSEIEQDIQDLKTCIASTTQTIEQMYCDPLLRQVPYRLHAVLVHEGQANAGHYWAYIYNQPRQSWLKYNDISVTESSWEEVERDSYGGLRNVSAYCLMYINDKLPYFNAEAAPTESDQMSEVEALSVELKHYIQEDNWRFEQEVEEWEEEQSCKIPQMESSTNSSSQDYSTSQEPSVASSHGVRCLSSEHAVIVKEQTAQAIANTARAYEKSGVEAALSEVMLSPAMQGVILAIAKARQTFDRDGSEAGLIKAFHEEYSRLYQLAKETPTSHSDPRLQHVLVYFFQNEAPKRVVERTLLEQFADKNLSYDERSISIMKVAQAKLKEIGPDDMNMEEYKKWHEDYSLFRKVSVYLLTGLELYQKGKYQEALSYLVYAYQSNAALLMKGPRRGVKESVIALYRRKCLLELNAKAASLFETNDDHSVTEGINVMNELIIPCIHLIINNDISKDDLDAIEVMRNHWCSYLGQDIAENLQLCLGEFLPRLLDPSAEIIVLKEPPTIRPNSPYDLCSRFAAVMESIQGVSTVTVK
An asterisk follows results filed as active; i = inactive; nt = no result shown. Cut-off read from the data, not from the text of the source: active = inhibition above about 30%; inactive = the rest.

SMILES | USP10 inh | USP17 inh | USP7 inh | USP30 block | USP8 block | USP28 block
O=C(NC1CCCCC1)C(c1ccc(F)cc1)N(Cc1ccccc1)C(=O)c1ccc2c(c1)OCCO2 (centres undefined) | 10.8 | -15.4 | -17.5 | 8.6 | 1.8 | 0.0
COc1cccc(CNC(=O)c2ccc(CSc3nc4ccncc4n3Cc3ccccc3F)cc2)c1 | 8.6 | 35.8* | 7.8 | 53.7* | -4.8 | 34.2*
COc1ccccc1C(=O)N1CCc2nc(-c3ccccc3)ncc2C1 | -3.3 | -4.5 | -46.3 | nt | -4.3 | nt
O=C(NCc1ccc2c(c1)OCCCO2)c1ccc2c(c1)OCCCO2 | -0.3 | -3.1 | -1.4 | -4.1 | 2.2 | 0.9
CCOC(=O)c1cc(-c2ccc(C)cc2)n(CCC(=O)Nc2ncccc2C)c1C | 0.9 | -11.2 | -8.9 | 17.4 | -5.5 | -16.3
O=C(Nc1cccc(C(F)(F)F)c1)c1nn(C2CCS(=O)(=O)C2)c2c1CCCC2 (centres undefined) | -2.1 | 10.2 | -0.5 | 30.8* | -1.1 | 1.4
CCCOc1ccc(C(=O)OCC(=O)N2c3ccccc3NC(=O)C2(C)C)cc1OCC | -8.1 | -100.5 | 1.7 | -78.3 | -203.6 | -63.7
Cc1ccc(NC2=NC(c3ccccc3)(C(F)(F)F)C(C#N)=C3C=CC=CN23)cc1 (centres undefined) | -17.4 | 25.9 | 1.8 | -56.3 | 63.0* | -9.6
Cc1nc2ccccc2c2oc(C(=O)Nc3ccc4c(c3)OCCO4)cc12 | -3.2 | -0.3 | 9.8 | -9.2 | 52.2* | 22.3
COc1cccc(-n2c(CNCc3cccnc3)nc3ccc([N+](=O)[O-])cc3c2=O)c1 | 5.2 | 36.5* | -3.6 | 68.0* | -65.8 | 36.2*
Cc1cc2nc(N(C)C3CCCCC3)c3ccccc3n2n1 | 2.2 | -63.5 | -1.8 | -10.6 | 1.3 | -13.4
Cc1sc(NC(=O)Cn2nnc3ccccc3c2=O)nc1-c1ccc2c(c1)CCN2C(=O)C(C)C | 12.6 | 56.1* | 11.5 | nt | 14.0 | nt
CCOC(=O)c1c(C)oc2ncnc(N(CCO)c3ccccc3)c12 | 0.5 | -10.8 | 0.3 | -39.0 | 0.9 | -10.7
COc1cccc(NC(=O)Cn2c3ccccc3n3c(=O)cc(-c4ccccc4)nc23)c1 | 48.8* | nt | 26.9 | -0.1 | 88.2* | 6.1
CCN(CC)C(=O)Cn1cc(C(=O)C(=O)NCc2ccccc2Cl)c2ccccc21 | 5.4 | 5.1 | 5.1 | 45.5* | 14.7 | 17.4
Cc1ccc(C(=O)NCCc2nnc3ccc(SCC(=O)NCc4ccc(F)cc4)nn23)cc1 | -1.1 | 16.6 | -7.3 | 29.5 | 9.6 | 10.8
CC1(C(=O)N2CCN(c3ncccn3)CC2)Cc2ccccc2C(=O)O1 (centres undefined) | 0.5 | -4.7 | 3.0 | 15.6 | 12.1 | 8.6
O=C(Cc1nc(-c2ccccc2)n[nH]1)Nc1cccc(F)c1 | 10.0 | 12.4 | 4.0 | 30.1* | 1.6 | 20.7
O=C(/C=C/c1ccco1)Nc1nc2c(s1)COCC2 | -7.2 | -46.8 | -31.6 | -230.5 | -13.2 | -16.5
CCn1c(=O)n(CC(=O)c2ccc(F)cc2)c2c(C(N)=O)nc(-c3ccc(C)o3)nc21 | 2.2 | 34.2* | 0.9 | -80.3 | 0.0 | -1.6
O=C(NCc1ccccc1Cl)c1ccc(-c2ccc(N3CCCC3)nn2)cc1 | 5.0 | 42.3* | 5.9 | -47.2 | -7.8 | 5.6
O=C(Nc1ccccc1Cl)N1CCN(c2cnn3cnnc3c2)CC1 | 29.7 | -3.6 | 1.5 | -4.1 | -13.7 | -0.1
CCOC(=O)C1CCN(C(=O)c2ccc3c(c2)NC(=O)C2CCCN32)CC1 (centres undefined) | 4.8 | 73.2* | -5.8 | 11.3 | 92.9* | 11.7
CCOC(=O)C1CCN(C(=O)c2ccc(CNS(=O)(=O)c3ccc(Cl)cc3)cc2)CC1 | -0.3 | 16.6 | 2.0 | 31.5* | 9.1 | 11.3
O=C(C1CCC1)N1CCCC1c1ccnc(Nc2cnccn2)n1 (centres undefined) | -7.1 | 13.9 | 0.6 | 1.2 | 44.5* | 1.2
SMILES | USP10 inh | USP17 inh | USP7 inh | USP30 block | USP8 block | USP28 block
CCc1c(C)nc2c(-c3ccccc3)c(Cc3ccccc3)[nH]n2c1=O | 16.3 | 17.3 | 7.2 | 26.5 | 61.6* | 12.1
O=C(CCC1CCCCC1)N1CCN(c2ncnc3c2nnn3Cc2ccccc2)CC1 | 7.5 | 12.2 | 17.4 | 31.8* | 14.2 | 13.5
COc1cccc(N2CC(C)Cn3c2nc2c3c(=O)n(CC(=O)OCc3ccccc3)c(=O)n2C)c1 (centres undefined) | 5.8 | 2.2 | 6.3 | 38.5* | -20.9 | 20.5
COc1cc(OC)c(NC(=O)c2cc(-c3ccccn3)n[nH]2)cc1Cl | 39.9* | -3.6 | 22.4 | 14.6 | 89.0* | 2.0
COCCN1CCS(=O)(=O)c2c(F)c(N3CCCC3)nc(F)c21 | 0.7 | 10.6 | 3.7 | 25.3 | 3.2 | 14.4
O=C(Nc1c(C(=O)N2CCCCCC2)oc2ccccc12)C1CCCC1 | 1.9 | 23.6 | -112.8 | 26.6 | 31.6* | 22.7
COc1ccc(N2C(=O)c3cc4ccccc4n3CC2(C)C(=O)NC2CCCC2)cc1 (centres undefined) | 10.6 | 15.4 | 6.9 | 14.8 | 31.2* | 10.1
CS(=O)(=O)Nc1cccc(CNC(=O)c2nc(-c3ccccc3)n(-c3ccccc3)n2)c1 | 0.5 | 13.0 | -2.1 | 10.0 | 37.7* | -2.2
N#C/C(=C\c1ccccc1F)c1nnc(N)s1 | -4.9 | -127.7 | 2.3 | i | -174.2 | -220.5
COc1cccc(C(=O)Nc2cccc(-c3nc4cnccc4o3)c2)c1 | 0.2 | 55.4* | 2.4 | nt | 6.9 | nt
O=C(NCCN1CCOCC1)c1cn2cc(Cl)ccc2n1 | -8.9 | -14.8 | -0.1 | -11.3 | -0.2 | 0.0
Cc1ccc(N2CCCS2(=O)=O)cc1NS(=O)(=O)CCc1ccccc1 | -2.8 | -179.0 | -43.2 | i | -85.9 | -196.1
Cc1cnc(C2COCCN2C(=O)c2ccc3ncccc3c2)[nH]1 (centres undefined) | -0.7 | 16.7 | 4.0 | 7.6 | 14.9 | 10.3
CCOc1ccc2[nH]c3c(=O)n(CCC4=CCCCC4)cnc3c2c1 | 8.9 | nt | 9.7 | 17.2 | 47.5* | 14.7
CS(=O)(=O)N1CC(C(=O)Nc2ccc(F)cc2)Oc2ccccc21 (centres undefined) | 3.7 | -4.0 | -1.3 | -4.0 | 0.0 | 0.7
O=C(c1ncn2c1CNS(=O)(=O)c1ccccc1-2)N1CCCC1 | -0.8 | -11.3 | -3.0 | -14.8 | -6.5 | -1.7
Cc1ccc(S(=O)(=O)N2CCC(c3nc(C(=O)N4CCOCC4)c(C)o3)CC2)cc1 | 2.0 | 7.3 | 4.5 | 17.6 | -1.7 | 9.7
Cc1ccc2c(Nc3ccccc3)c(-c3nc(C4CC4)no3)cnc2n1 | -2.0 | 5.0 | -22.2 | -188.8 | -5.8 | 47.7*
COc1ccc(OC)c(C(=O)C2C(C(C)=O)N3c4ccccc4C(C)=CC3C23C(=O)Nc2ccccc23)c1 (centres undefined) | -4.2 | -138.9 | -9.8 | nt | -14.4 | nt
O=C(NCc1cccc(Cl)c1)c1sc2ncccc2c1-n1cccc1 | 0.2 | 16.4 | -6.3 | -56.7 | -51.8 | 31.5*
CCc1ccccc1NC(=O)Cn1cnc2scc(-c3ccc4ccccc4c3)c2c1=O | 2.8 | -9.3 | 1.3 | -78.0 | 4.2 | -16.9
O=C(NCc1cnc(C2CCCCO2)nc1)c1n[nH]c2c1CCC2 (centres undefined) | -0.9 | 14.5 | 3.0 | 11.8 | 16.9 | 9.2
